# According to the supplement of paper PMC6992640:
# Where a name gives a salt, the structure may show the parent alone. ± gives the standard deviation of the averaged measurements.
# Tests used:
# Assay in all cases: cell viability (% of vehicle); higher = less cytotoxic
# Settings in all cases: 10 µM; 72 h
# HCI01 = system: HCI01 (cells of a triple-negative basal-like breast cancer xenograft)
# HCI03 = system: HCI03 (cells of an ER-positive luminal breast cancer xenograft)
# HCI09 = system: HCI09 (cells of a triple-negative luminal androgen receptor type breast cancer xenograft)
# HCI11 = system: HCI11 (cells of an ER-positive luminal breast cancer xenograft)
# HCI13 = system: HCI13 (cells of an ER-positive luminal breast cancer xenograft)
# HCI16 = system: HCI16 (cells of a triple-negative basal-like breast cancer xenograft)
# UCD52 = system: UCD52 (cells of a triple-negative basal-like breast cancer xenograft)
# WHIM2 = system: WHIM2 (cells of a triple-negative basal-like breast cancer xenograft)
# WHIM30 = system: WHIM30 (cells of a triple-negative basal-like breast cancer xenograft)
# 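Further: PDX cells carrying CMV promoter-driven luciferase, viability read as total photon flux per second by IVIS imaging following D-luciferin, vehicle control 0.1% DMSO.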
Structure (SMILES),cell viability (HCI01),cell viability (HCI03),cell viability (HCI09),cell viability (HCI11),cell viability (HCI13),cell viability (HCI16),cell viability (UCD52),cell viability (WHIM2),cell viability (WHIM30)
COC(=O)NC(C(=O)NC(Cc1ccccc1)C(O)CN(Cc1ccc(-c2ccccn2)cc1)NC(=O)C(NC(=O)OC)C(C)(C)C)C(C)(C)C.O=S(=O)(O)O (stereo unspecified),134 ± 8.2,135,74.8 ± 2.8,140,100 ± 5.6,138,113 ± 14,90 ± 6.2,148 ± 31
COC(=O)Nc1nc2ccc(S(=O)c3ccccc3)cc2[nH]1 (stereo unspecified) [Oxfendazole],102 ± 25,132,113 ± 1.8,93.1,179 ± 34,147,95.3 ± 8,87 ± 7.4,139 ± 8.4
CCC(C)C(=O)OC1CC(C)C=C2C=CC(C)C(CCC3CC(O)CC(=O)O3)C21 (stereo unspecified) [Lovastatin],119 ± 27,115,88.2 ± 12,181,131 ± 14,142,50.7 ± 5.3,71.5 ± 6.6,93.17 ± 0.92
CC(C=CC1=C(C)CCCC1(C)C)=CC=CC(C)=CC(=O)O [Isotretinoin],139 ± 2,109,91.69 ± 0.3,122,119 ± 3.2,105,190 ± 2.4,91.5 ± 10,142.94 ± 0.0078
Cl.NC(CO)C(=O)NNCc1ccc(O)c(O)c1O (stereo unspecified) [Benserazide HCl],95.9 ± 1.5,69.1,83.6 ± 6.1,44.9,79.2 ± 11,77.2,69.6 ± 8.5,96.3 ± 3.2,103 ± 4.4
CCOC(=O)C(CCc1ccccc1)NC(C)C(=O)N1Cc2ccccc2CC1C(=O)O.Cl (stereo unspecified) [Quinapril HCl],61.5 ± 37,111,72.7 ± 10,94.8,104 ± 5.7,96.9,83.7 ± 5.6,95.1 ± 3.9,105 ± 14
NCC1CCC(C(=O)O)CC1 (stereo unspecified) [Tranexamic Acid],118 ± 7.2,116,94.6 ± 25,111,74.8 ± 0.96,102,92.2 ± 5,124 ± 17,111 ± 16
CNS(=O)(=O)CCc1ccc2[nH]cc(C3CCN(C)CC3)c2c1.Cl [Naratriptan],102 ± 13,127,96.7 ± 4.1,72.5,86.22 ± 0.42,105,103 ± 1.1,91.5 ± 8,109 ± 7.3
COc1cc(Nc2nc3ccccc3nc2NS(=O)(=O)c2ccc(NC(=O)c3ccc(C)c(OC)c3)cc2)cc(OC)c1,86.4 ± 4.2,102,49.675 ± 0.011,86.9,66.9 ± 17,94.9,84.5 ± 8.2,54.3 ± 12,88.5 ± 24
COc1ccc2cc([C@H](C)C(=O)[O-])ccc2c1.[Na+] [Naproxen Sodium],83.6 ± 6.4,111,85.8 ± 14,106,124 ± 29,100,99.9 ± 3.1,102 ± 12,121 ± 22
Cc1c(O)cccc1C(=O)NC(CSc1ccccc1)C(O)CN1CC2CCCCC2CC1C(=O)NC(C)(C)C (stereo unspecified) [Nelfinavir],117 ± 39,93.4,52.9 ± 40,97.2,89.3 ± 0.59,101,68.7 ± 4,89.2 ± 16,61.5 ± 6.5
CCN(CCCc1ccccc1)CCCc1ccccc1.O=C(O)CC(O)(CC(=O)O)C(=O)O [Alverine Citrate],99.4 ± 3.5,95.5,104 ± 10,94.6,190 ± 4.8,118,59.9 ± 0.87,88.6 ± 4,102 ± 15
N[C@@H](CCC(=O)N[C@@H](CS)C(=O)NCC(=O)O)C(=O)O [L-Glutathione Reduced],103 ± 5.7,115,107 ± 4,85.3,104 ± 6.7,113,99.8 ± 5.5,98.6 ± 5,131 ± 2.4
Cl.Clc1ccc2nsnc2c1NC1=NCCN1 [Tizanidine HCl],115 ± 7.6,125,95.5 ± 43,102,125 ± 25,100,84.3 ± 0.65,88.3 ± 14,117 ± 20
NS(=O)(=O)c1cc2c(cc1Cl)NC=NS2(=O)=O [Chlorothiazide],101 ± 4.1,149,102 ± 12,121,134 ± 16,90,93.8 ± 13,89.4 ± 27,124 ± 29
CC1CC(OC(=O)C(O)c2ccccc2)CC(C)(C)C1 (stereo unspecified) [Cyclandelate],110 ± 9.8,122,87.6 ± 4.9,89.1,73.5 ± 14,113,80.8 ± 14,93.3 ± 10,95.91 ± 0.5
CC(C)(O/N=C(\C(=O)N[C@@H]1C(=O)N2C(C(=O)[O-])=C(C[n+]3ccccc3)CS[C@H]12)c1csc(N)n1)C(=O)O [Ceftazidime],101 ± 17,98.6,97.7 ± 0.81,81.6,119 ± 8.4,149,120 ± 15,120 ± 3.6,99.7 ± 8.2
Cc1ccc(NC(=O)c2ccc(CN3CCN(C)CC3)cc2)cc1Nc1nccc(-c2cccnc2)n1 [Imatinib (STI571)],87.1 ± 42,156,86.31 ± 0.75,89.4,108 ± 5.6,98.9,89.2 ± 1.7,91.7 ± 19,104 ± 12
C=C[C@]1(C)C[C@@H](OC(=O)CSC(C)(C)CNC(=O)[C@H](N)C(C)C)[C@]2(C)[C@H](C)CC[C@]3(CCC(=O)[C@H]32)[C@@H](C)[C@@H]1O [Valnemulin HCl],90.1 ± 7.2,107,66 ± 3.6,91.8,63.2 ± 0.68,120,78.3 ± 4.9,102 ± 20,114 ± 3
O=C([O-])Cc1ccccc1Nc1c(Cl)cccc1Cl.[Na+] [Diclofenac Sodium],94.9 ± 18,120,81.3 ± 5.4,73.9,105 ± 26,111,73.6 ± 8.9,90.2 ± 14,81.348 ± 0.07

Structure (SMILES),cell viability (HCI01),cell viability (HCI03),cell viability (HCI09),cell viability (HCI11),cell viability (HCI13),cell viability (HCI16),cell viability (UCD52),cell viability (WHIM2),cell viability (WHIM30)
CC(C)(C)NCC(O)COc1nsnc1N1CCOCC1.O=C(O)C=CC(=O)O (stereo unspecified) [Timolol Maleate],115.9 ± 0.17,116,106 ± 5.1,107,89.5 ± 12,120,96.4 ± 1.9,93.1 ± 15,112 ± 6.8
O=C(NCCN1CCOCC1)c1ccc(Cl)cc1,129.4 ± 0.71,171,114 ± 22,113,102 ± 2.1,110,109 ± 8.9,111 ± 16,138 ± 4
Nc1ccn(C2CCC(CO)O2)c(=O)n1 (stereo unspecified) [Zalcitabine],90.1 ± 3.1,124,102 ± 5.5,93.5,91.99 ± 0.76,128,104 ± 10,85.08 ± 0.32,176 ± 35
Cc1ccc(=O)n(-c2ccccc2)c1 [Pirfenidone],92.4 ± 3,99.8,103 ± 26,89.4,106 ± 4.5,91.3,85.5 ± 5.1,97 ± 15,111 ± 11
CCCCOc1cc(C(=O)NCCN(CC)CC)c2ccccc2n1.Cl [Dibucaine (Cinchocaine) HCl],124 ± 13,154,92.3 ± 9.3,103,116 ± 5.1,101,68 ± 3.4,96.4 ± 5.9,109 ± 4.7
CN(CCOc1ccc(NS(C)(=O)=O)cc1)CCc1ccc(NS(C)(=O)=O)cc1 [Dofetilide],101.7 ± 0.3,114,94.8 ± 5.2,94.2,97.8 ± 17,89.3,81.6 ± 13,90.2 ± 10,106 ± 5.1
CC1(C)SC2C(NC(=O)C(NC(=O)N3CCN(S(C)(=O)=O)C3=O)c3ccccc3)C(=O)N2C1C(=O)O.[Na] (stereo unspecified) [Mezlocillin Sodium],143 ± 62,142,104 ± 10,102,89.7 ± 3.6,123,105 ± 1.2,107 ± 20,103 ± 9.4
CC(=O)OC1CC2CCC3C(CCC4(C)C3CC([N+]3(C)CCCCC3)C4OC(C)=O)C2(C)CC1N1CCCCC1.[Br-] (stereo unspecified) [Vecuronium Bromide],84.7 ± 11,146,90.5 ± 0.71,105,110 ± 14,93.9,87.7 ± 8.1,80.9 ± 7.3,155 ± 3.4
CNCC(O)c1cccc(O)c1.Cl (stereo unspecified) [Phenylephrine HCl],110 ± 2.1,126,103 ± 22,105,78 ± 4.8,97.2,87.5 ± 4.1,86.1 ± 7.8,109 ± 7.6
CCN(CCO)CCCOc1ccc2c(Nc3cc(CC(=O)Nc4cccc(F)c4)[nH]n3)ncnc2c1 [Barasertib (AZD1152-HQPA)],136 ± 22,118,79.2 ± 6.8,91.5,97.3 ± 5.7,143,107 ± 20,89.4 ± 4,131 ± 0.53
COc1nc(C)nc(Cl)c1NC1=NCCN1 [Moxonidine],102 ± 7.2,116,103 ± 15,115,98.9 ± 5.5,95.3,82.9 ± 13,116 ± 12,118 ± 8.7
NNC(=O)c1ccncc1.Nc1ccc(C(=O)O)c(O)c1 [Pasiniazid],94.9 ± 11,111,127 ± 61,122,182 ± 9.2,83.7,95.1 ± 3.1,80.5 ± 33,133 ± 5.1
CC(COc1ccccc1)N(CCCl)Cc1ccccc1.Cl (stereo unspecified) [Phenoxybenzamine HCl],122 ± 3.3,131,133 ± 28,114,150 ± 8.9,195,104.7 ± 0.72,93.9 ± 10,191 ± 9.4
OC(Cn1cncn1)(Cn1cncn1)c1ccc(F)cc1F [Fluconazole hydrate],116 ± 7.6,109,99.4 ± 25,89.7,138 ± 7.4,101,93.5 ± 5.6,99.1 ± 9.9,127 ± 21
Cl.O=C1CC2(CCCC2)CC(=O)N1CCCCN1CCN(c2ncccn2)CC1 [Buspirone HCl],110 ± 16,95.5,91.3 ± 8.6,101,76.7 ± 2,119,106 ± 3.5,104.3 ± 0.12,90.4 ± 8.1
CC12CCC(O)CC1=CCC1C2CCC2(C)C(c3cccnc3)=CCC12 (stereo unspecified) [Abiraterone],138 ± 7.1,168,86.1 ± 4.6,76.6,145 ± 42,111,94.1 ± 9.2,131 ± 6.1,156 ± 22
CCNC1CC(N)C(OC2OC(CN)=CCC2N)C(O)C1OC1OCC(C)(O)C(NC)C1O.CCNC1CC(N)C(OC2OC(CN)=CCC2N)C(O)C1OC1OCC(C)(O)C(NC)C1O.O=S(=O)(O)O.O=S(=O)(O)O.O=S(=O)(O)O.O=S(=O)(O)O.O=S(=O)(O)O (stereo unspecified) [Netilmicin Sulfate],99.3 ± 34,125,125 ± 46,111,98.3 ± 2.5,138,120 ± 18,115.7 ± 1.1,138 ± 28
CNCC(O)C(O)C(O)C(O)CO (stereo unspecified) [Meglumine],80.2 ± 19,93.4,97.6 ± 1.5,74.4,142 ± 11,110,78.3 ± 1.6,85.9 ± 25,133 ± 5.2
CC(=O)OC1(C(C)=O)CCC2C3C=C(Cl)C4=CC(=O)C5CC5C4(C)C3CCC21C (stereo unspecified) [Cyproterone Acetate],88.6 ± 12,112,73.1 ± 17,87.1,145 ± 8,110,89.2 ± 7.3,116 ± 34,128 ± 7.7
